The results in this text go back to PubChem BioAssay AID2129 (The Scripps Research Institute Molecular Screening Center, 2009).

In all, about 320,000 compounds went through this assay and about 2,200 (0.69%) were called active. This is one part of a sample in which actives are shown more often than they occur. A number with no mark means an inactive call.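 The calls were made as follows: active = inhibition above the mean of all tested compounds plus 3 SD, cutoff set per campaign (cut at about 30% in these data); inactive = the rest.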

This experiment deals with Bcl-2-like protein 1 (Homo sapiens) (UniProt Q07817). In words: Bcl-xL/Bim BH3 interaction blockers – biochemical, fluorescence polarization, HTS, primary screen (AID 2129).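 Also: 0% = DMSO wells and 100% = unlabeled Bim-BH3 peptide competitor; inhibitors lower millipolarization by displacing the labeled peptide.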 To be noted: GST-Bcl-xL / FITC-Bim BH3 peptide fluorescence polarization; at 10.9 µM; hits give high values. In general terms: Fluorescence polarisation rises when a labelled molecule tumbles more slowly, as on binding a larger partner.
Bcl-2-like protein 1 (Homo sapiens), sequence (Q07817 whole entry, looked up): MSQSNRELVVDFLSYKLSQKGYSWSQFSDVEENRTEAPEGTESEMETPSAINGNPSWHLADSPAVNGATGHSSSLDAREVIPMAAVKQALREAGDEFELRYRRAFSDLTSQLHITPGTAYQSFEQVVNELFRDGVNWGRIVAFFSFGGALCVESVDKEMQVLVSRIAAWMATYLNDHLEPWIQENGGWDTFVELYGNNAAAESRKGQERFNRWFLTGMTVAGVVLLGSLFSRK
Broadly, the inhibition is the relative decrease from the control value, in per cent. For the compound `Cc1cc(NC(=O)C(C)SCC(=O)Nc2ccccc2N2CCCCC2)no1` (stereo not drawn), the inhibition was -2.56%.
With `CCCn1c(C2CCCN2c2nc(-c3ccc(OC)cc3)cs2)nc2ccccc21` (stereo not drawn), the inhibition was 7.05%.
For `Cc1c(C(=O)NC(C)C2CC3CCC2C3)cccc1[N+](=O)[O-]` (stereo not drawn), the inhibition was 0.81%.
Consider `CCn1c(SCc2ccccc2)nc2cc(OC)c(OC)cc2c1=O`, for which the inhibition is 3.12%.
With `CCOC(=O)c1sc2nc(C)nc(SCC(N)=O)c2c1C`, the inhibition is 3.97%.
For the compound `Cc1ccc(C)c(NC(=S)NNC(=S)Nc2ccc(C(C)C)cc2)c1`, the inhibition is 18%.
As to `COc1cc(C2/C(=C(\O)c3ccc4c(c3)CC(C)O4)C(=O)C(=O)N2Cc2ccco2)ccc1O` (stereo not drawn), the inhibition was 0.14%.
With `COc1ccccc1C(=O)Nc1ccccc1C(=O)Nc1ccccc1` the figure was -2.98%.
For `CC(C)[C@@H](NC(=O)OC(C)(C)C)C(=O)NCC1CCC(C(=O)N[C@@H](Cc2ccccc2)C(=O)O)CC1` (stereo partly drawn), the inhibition is 7.31%.
For `CNC(=O)c1cccc2nc3ccccc3nc12`, the inhibition was 8.33%.
For `CCOc1ccc(/C=N/OCC(=O)NCc2cccs2)cc1` the value was 2.85%; for `O=C(Cn1nc([N+](=O)[O-])nc1Br)NC1CCCCC1`, 0.58%.
Consider `CCN1CC=C2C(C#N)=C(N)C(C#N)(C#N)[C@H](c3ccoc3)[C@H]2C1`, for which the inhibition was 148% (active).
Consider `Cc1nn(Cc2ccccc2)c(C)c1CNC(=O)c1ccc(F)c(S(=O)(=O)N2CCOCC2)c1`, for which the inhibition was 114% (active).
In the case of `CC(=O)C1(C)N(O)C(C)(C)C(c2cccs2)=[N+]1[O-]` (stereo not drawn), the inhibition was 6.8%.
`N#CC1=C(N)C(C#N)(C#N)[C@H](c2ccsc2)[C@H]2COCC=C12`: the inhibition was 37.8% (active).
Regarding `Cc1cc2ccccc2n1CCNC(=O)COc1ccc2ccccc2c1`, the inhibition is 4.61%.
In the case of `O=c1[nH]c2ccccc2n2c(-c3ccccc3)nnc12`, the inhibition is 43% (active).
Turning to `O=C1N[C@@H](Cc2ccccc2)C(=O)N2[C@H]1C[C@]1(Br)c3ccccc3N(S(=O)(=O)c3ccccc3)[C@H]21`, the inhibition is 10.4%.
With `COc1cc(/C=C2\CCCc3c2nc2ccccc2c3C(=O)O)cc(Cl)c1O` the figure was 9.54%.
With `Cn1cnnc1SCc1nnc(-c2ccccc2Br)o1`, the inhibition was 2.35%.
For the compound `CCc1cccc(C)c1N(C(=O)Cn1c(CO)nc2ccccc21)C(C)COC` (stereo not drawn), the inhibition was 58.5% (active).
With `COc1ccccc1CNS(=O)(=O)c1ccc2c(c1)NC(=O)CS2` the figure was -2.44%.
`CC1CC(c2ccccc2)n2nc(NC(=O)c3cccs3)nc2N1` (stereo not drawn): the inhibition was 3.43%.
For the compound `O=C(COC(=O)c1ccccc1C(=O)N1CCN(c2ccccc2)CC1)NCc1ccccc1`, the inhibition is 56.5% (active).
Take `Fc1ccccc1/C=N/Nc1cc(N2CCCCC2)ncn1`: the inhibition is 1.94%.
Take `CCCCCCCC1(C)NC(=O)N(CC(=O)Nc2cc(C)on2)C1=O` (stereo not drawn): the inhibition was 3.89%.
With `COc1ccc(-c2nc(CS(=O)CC(=O)NCc3ccccn3)c(C)o2)cc1` (stereo not drawn) the figure was 95.6% (active); with `COc1cc2nc(CN(C)Cc3ccc(F)cc3)[nH]c(=O)c2cc1OC`, -1.08%; with `CCSc1nc2sc3c(c2c(=O)[nH]1)CC(C)(C)OC3`, 4.34%.
Consider `O=C(CNC(=O)Cc1ccccc1)N=Nc1c(O)[nH]c2ccc(Br)cc12`, for which the inhibition was 10.3%.
For `O=C(C1CCC1)N1CCc2cc(S(=O)(=O)NCc3cccnc3)ccc21`, the inhibition was 1.18%.
For `Cc1ccc2nc(COc3ccc(N(C)S(=O)(=O)c4ccccc4)cc3)cc(=O)n2c1` the value was 36.5% (active).
On to `COc1ccc(Cc2nnc(SCC(=O)c3cccc([N+](=O)[O-])c3)n2C)cc1`, for which the inhibition is 3.55%.
With `CNC(=S)NNC(=O)c1oc2nc(-c3ccccc3)cc(-c3ccco3)c2c1N` the figure was 30.6% (active); with `CC1=C(C(=O)OCc2ccccc2)C(c2ccco2)n2ncnc2N1` (stereo not drawn), 1.01%.
In the case of `O=c1[nH]c(=S)[nH]c2[nH]c(=S)[nH]c12`, the inhibition is 44% (active).
For `CCN(CC(=O)Nc1cccc(S(=O)(=O)N2CCCCC2)c1)Cc1ccccc1`, the inhibition is 1.24%.
On to `COc1cccc(NC(=S)N(CCc2c(C)[nH]c3ccccc23)Cc2ccco2)c1`, for which the inhibition was -0.26%.
On to `CCc1nnc(SCc2cccc(F)c2)nc1CC`, for which the inhibition was 1.39%.
For the compound `CCOc1ccc(C(=O)NC(C(=O)NCc2ccccn2)C(C)C)cc1` (stereo not drawn), the inhibition was -3.49%.
For `COc1ccc(Nc2cc(Cl)ccc2C(=O)O)cn1` the value was 50.8% (active).
With `CC(OC(=O)c1ccc2noc(-c3ccccc3)c2c1)C(N)=O` (stereo not drawn), the inhibition was 2.5%.
Regarding `COc1ccccc1Cn1c(CO)nc2ccccc21`, the inhibition was 0.35%.
Take `CCOC(=O)c1c(NC(=O)/C=C/c2ccco2)sc(C)c1C`: the inhibition was 0.59%.
For `Cc1ccccc1-n1c(SCC(=O)Nc2cccc3ccccc23)nc(O)cc1=O`, the inhibition was -0.46%.
As to `COCCCNC(=S)N(Cc1ccccc1)Cc1ccc(F)cc1`, the inhibition is 3.88%.
Take `CCOC(=O)N1CCN(Cc2nnc(-c3ccccc3Cl)o2)CC1`: the inhibition was -2.11%.
With `O=C(COC(=O)Cn1cnc2ccccc21)Nc1cccc2c1C(=O)c1ccccc1C2=O` the figure was 137% (active).
On to `CC1CCCN(C(=O)c2cc(-c3ccco3)nc3ccccc23)C1` (stereo not drawn), for which the inhibition is 2.8%.
As to `COc1ccc(C(=O)COC(=O)CNC(=O)c2cccs2)cc1Br`, the inhibition is 5.14%.
For the compound `O=[N+]([O-])c1ccc(F)cc1Oc1nc(-c2cccnc2)nc2ccccc12`, the inhibition was 3.63%.
For `CC1CCN(C(=O)COC(=O)c2cc(S(=O)(=O)N3CCOCC3)ccc2Cl)CC1` the value was -2.49%; for `N#Cc1c(-c2ccccc2)cc(-c2ccccc2)nc1SCC(=O)O`, 6.81%.
Turning to `Cc1cc(C)c(/C=C2\C(=O)Nc3ccccc32)[nH]1`, the inhibition was 163% (active).
For `COc1cc(C(=O)NCc2cc3cc(Cl)ccc3n2C)cc(OC)c1OC` the value was 1.45%; for `O=C(O)CC(c1ccccc1F)N1Cc2ccccc2C1=O` (stereo not drawn), -0.17%; for `COc1ccc(-n2ncc3c2CC(C)(C)CC3NC(=O)CCc2c(C)nn(C)c2C)cc1` (stereo not drawn), 6.1%.
As for `O=C(/C(=C/c1cccc(Cl)c1)c1nc2ccccc2[nH]1)c1ccccc1`, the inhibition is -0.83%.
Take `CCCn1c(O)c(CN2CCCC(C)C2)c(C)c(C#N)c1=O` (stereo not drawn): the inhibition was 53.4% (active).
For `Cc1ccc(C(=O)N2CCCC2)c(F)c1F` the value was 8.05%; for `COc1ccc(C(=O)N(CCN2CCOCC2)CC(=O)NC2CCCC2)cc1OC`, -2.67%; for `CC(C)C1N=C2c3ccccc3N=C(SCC(=O)c3ccc(O)c(O)c3)N2C1=O` (stereo not drawn), 13.5%.
Turning to `Cc1cccc(NC(=O)c2cc(S(=O)(=O)N3CCC4(CC3)OCCO4)ccc2F)c1`, the inhibition was 0.06%.
Turning to `COc1ccc(C(=O)N2CCCC(C(=O)c3ccccc3OC)C2)cc1OC` (stereo not drawn), the inhibition was 2.42%.
Regarding `CC(C)CN(C(=O)CSc1ncnc2sccc12)C1CCS(=O)(=O)C1` (stereo not drawn), the inhibition is 0.66%.
Take `COc1cccc(Nc2ncccc2C(=O)O)c1`: the inhibition is 6.39%.
Take `CC(=O)Nc1ccc(NC(=O)CSC2=NS(=O)(=O)c3ccccc3N2)cc1`: the inhibition was 1.27%.
For `COc1ccc(OCC(O)CN(C)C(=O)C(C)Oc2ccccc2)cc1` (stereo not drawn) the value was -1.74%.
With `Cn1sc(=O)c2cc(S(=O)(=O)NC3CC3)ccc21` the figure was 2.2%; with `CCOC(=O)c1cc(C#N)c(N2CCCCC2)nc1-c1ccccc1`, -1.67%.
On to `O=c1cc(CO)oc(C(Nc2cccc(C(F)(F)F)c2)c2ccccn2)c1O` (stereo not drawn), for which the inhibition was 33.9% (active).
Consider `CN(c1ccc(OCC(=O)O)cc1)S(=O)(=O)c1ccc2ccccc2c1`, for which the inhibition is 4.89%.
In the case of `CN1CCc2nc(SC(C(=O)O)c3ccccc3)c(C#N)c(-c3cccs3)c2C1` (stereo not drawn), the inhibition is 31.4% (active).
On to `COc1ccc(CN2CCCC(N3CCc4ccccc4C3)C2)c(O)c1` (stereo not drawn), for which the inhibition is -3.09%.
With `Cc1coc2c(O)cc3c(c12)OC1(N2CCCCC2)C(=O)NCCCC31` (stereo not drawn) the figure was 39% (active); with `CCC1(C)Cc2c(sc3nc(SC)[nH]c(=O)c23)CO1` (stereo not drawn), 0.11%; with `COc1cccc2c1OCC(CN1CCN(C3CCCCC3)C(CCO)C1)=C2` (stereo not drawn), 2.11%.
Turning to `O=C(NCCc1ccccn1)c1cc(-c2ccc(Cl)cc2)nc2ccccc12`, the inhibition is -6.46%.
With `CSc1nc2ccccc2cc1/C=C(\C#N)c1ccc(Cl)cc1Cl` the figure was 1.93%.
On to `O=C1c2ccccc2C(=O)c2c1cccc2N1CCN(C/C=C/c2ccccc2)CC1`, for which the inhibition is 20.9%.
With `Cc1cc2oc(=O)cc(CN(C)Cc3ccc(OC(F)F)cc3)c2cc1Cl`, the inhibition was 0.69%.
With `Cc1c(CCO)c(=O)n(-c2ccccc2)n1S(=O)(=O)c1ccc(F)cc1` the figure was 9.16%; with `CNc1nc(-c2ccccc2)cc(-c2ccccc2)n1`, 2.12%.
Take `CN(C)CCCCCN(C)Cc1cc2ccccc2o1`: the inhibition was 0.68%.
For the compound `O=C(Cn1cnc2ccccc21)Nc1ccccc1-c1ccccc1`, the inhibition is 7.35%.
Turning to `CC1(OC(=O)CCc2ccccc2)C(=O)C=C2C=C(c3ccc(C#N)cc3)N(CCc3ccccn3)C=C2C1=O` (stereo not drawn), the inhibition was 25.8%.
`O=c1onc(-c2c(F)cccc2F)n1-c1ccccc1Cl`: the inhibition is 3.32%.
